Measurements: PubChem BioAssay

Key:
[1] = molecular target: PEG-3 (UniProt Q6IN02); test: Peg3 promoter luciferase inhibitors, potency, dose response, cell-based, HeLa, CREF/GAPDH counter-screen panel (AID 624167); conditions: CREF/GAPDH counter-screens; HeLa PEG-Prom luciferase reporter, overnight, run 1, dose range 1, at 100 µM (top of the series) unless noted
[2] = molecular target: PEG-3 (UniProt Q6IN02); test: as above; conditions: CREF/GAPDH counter-screens; HeLa PEG-Prom luciferase reporter, overnight, run 2, dose range 1, at 100 µM (top of the series) unless noted
[3] = test system: Rat fibroblasts (CREF); test: as above; conditions: CREF/GAPDH counter-screens; run 1, dose range 1, at 100 µM (top of the series)
[4] = test system: Rat fibroblasts (CREF); test: as above; conditions: CREF/GAPDH counter-screens; run 2, dose range 1, at 100 µM (top of the series)
[5] = molecular target: Tumor necrosis factor receptor superfamily member 10B (Homo sapiens) (UniProt O14763); test: caspase-8 TRAIL sensitization, hit retest, confirmation, cell-based, NB7+caspase-8, with/without TRAIL, luminescence panel (AID 651596); conditions: NB7 neuroblastoma + caspase-8, TRAIL sensitization, luminescence viability, with TRAIL, mean of runs, at 10 µM, stronger effect = higher value
Tumor necrosis factor receptor superfamily member 10B (Homo sapiens), sequence (O14763 whole entry, looked up): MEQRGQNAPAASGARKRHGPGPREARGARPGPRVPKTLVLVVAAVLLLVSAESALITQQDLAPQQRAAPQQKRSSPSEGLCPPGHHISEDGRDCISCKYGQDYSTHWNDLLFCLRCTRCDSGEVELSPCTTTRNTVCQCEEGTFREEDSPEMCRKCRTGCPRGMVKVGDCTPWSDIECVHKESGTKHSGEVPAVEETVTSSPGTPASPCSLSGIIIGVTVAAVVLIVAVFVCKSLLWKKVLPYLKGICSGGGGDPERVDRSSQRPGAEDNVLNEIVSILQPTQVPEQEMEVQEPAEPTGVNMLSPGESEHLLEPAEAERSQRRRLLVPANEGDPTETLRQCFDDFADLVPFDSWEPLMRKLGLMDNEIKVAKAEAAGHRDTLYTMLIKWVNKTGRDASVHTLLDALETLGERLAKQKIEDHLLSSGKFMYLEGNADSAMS

[6] = as above; conditions: NB7 neuroblastoma + caspase-8, without TRAIL, luminescence viability, without TRAIL, mean of runs, at 10 µM
[7] = inhibitors of PAF-induced NFkB signaling in CF airway cells, dose response, cell-based, uHTS hits, panel, cytotoxicity readout (AID 624344); conditions: CF bronchial epithelial cells, PAF-induced NFkB reporter inhibition, with PAF, run 1; at 79 µM (top of the series) unless noted
[8] = as above; conditions: CF bronchial epithelial cells, PAF-induced NFkB reporter inhibition, with PAF, run 2; at 79 µM (top of the series) unless noted

PEG-3, sequence (Q6IN02 whole entry, looked up): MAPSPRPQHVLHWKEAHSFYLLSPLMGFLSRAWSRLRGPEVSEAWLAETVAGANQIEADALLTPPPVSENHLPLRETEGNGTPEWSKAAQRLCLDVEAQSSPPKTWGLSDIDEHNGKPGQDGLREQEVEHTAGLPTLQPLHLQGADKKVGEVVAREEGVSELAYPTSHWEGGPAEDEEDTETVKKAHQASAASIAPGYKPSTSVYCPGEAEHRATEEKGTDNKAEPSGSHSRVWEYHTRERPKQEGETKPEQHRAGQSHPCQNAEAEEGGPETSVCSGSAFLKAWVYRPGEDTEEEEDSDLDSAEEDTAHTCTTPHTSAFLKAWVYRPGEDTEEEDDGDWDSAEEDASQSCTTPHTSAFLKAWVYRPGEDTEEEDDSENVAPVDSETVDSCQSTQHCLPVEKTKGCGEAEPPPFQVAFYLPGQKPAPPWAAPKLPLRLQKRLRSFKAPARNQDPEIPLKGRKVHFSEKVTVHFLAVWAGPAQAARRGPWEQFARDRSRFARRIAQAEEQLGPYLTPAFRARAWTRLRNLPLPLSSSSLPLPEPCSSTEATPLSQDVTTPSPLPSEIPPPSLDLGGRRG

SMILES | inhibition [1] | inhibition [2] | inhibition [3] | inhibition [4] | activity [5] | activity [6] | inhibition [7] | inhibition [8]
COCCn1c(C)cc(C(=O)COC(=O)c2cccc(O)c2)c1C | 89.5% | 91.3% | 98.3% | 97.1% | 86.2% | 87.7% | – | –
Cc1cc(C(=O)COC(=O)c2ccccc2O)c(C)n1Cc1cccs1 | 88.8% | 94.8% | 94.6% | 87.5% | 95.7% | 95.5% | – | –
CS(=O)(=O)Nc1cccc(NC(=O)C2Cc3c(-c4ccccc4)ccnc3O2)c1 (stereo not drawn) | 58.9% | 75.2% | 35.5% | 40% | 57% | 69.3% | – | –
CCOC(=O)Cc1csc(NC(=S)NC(=O)c2ccc(Cl)cc2)n1 | 77.7% | 73.4% | 88% | 86.8% | 65.1% | 63.8% | – | –
OCC1OC(n2ccc3c(NO)ncnc32)C(O)C1O (stereo not drawn) | 99.4% | 101% | 95.4% | 94.6% | 98.8% | 99.1% | – | –
Cc1ccccc1-c1nc(-c2ccccn2)no1 | 96.7% | 92% | 99.5% | 99.3% | 88.8% | 86.8% | – | –
CN(C)CCCN(C(=O)c1ccc(S(=O)(=O)N2CCc3ccccc3C2)cc1)c1nc2ccc(F)cc2s1 | 102% | 98.9% | 99% | 98.9% | 48.5% | 17.1% | – | –
CCCn1c(C)cc(C(=O)CN2C(=O)c3ccccc3S2(=O)=O)c1C | 97.5% | 98.9% | 91.2% | 92.1% | 60.1% | 62.3% | – | –
COCCn1c(C)cc(C(=O)CSc2nnc(C)s2)c1C | 96.1% | 94.9% | 90.8% | 90.7% | 53.5% | 49% | – | –
COc1ccc(-c2nc(-c3ccccn3)no2)cc1 | 99.7% | 96.8% | 99.9% | 99.4% | 96.7% | 95.7% | – | –
Cc1ccc2nc(NC(=O)c3ccccn3)sc2c1 | 99.4% | 98.6% | 94.5% | 95.5% | 94% | 93.7% | – | –
COc1ccc(/C=N/Nc2nncc3ccccc23)cc1 | 92.6% | 95.4% | 97.8% | 98.9% | 97.3% | 97% | – | –
Clc1cccc(-c2nc(-c3ccccn3)no2)c1 | 89.2% | 92.5% | 96.4% | 94.4% | 84.3% | 82.3% | – | –
CN1CCN(c2ccc(-c3ccc4ccccc4n3)cc2)CC1 | 99.5% | 101% | 98.1% | 98.6% | 88.5% | 84.3% | – | –
COc1ccc(/C=C/c2nc3ccccc3n2C)cc1 | 99.2% | 97.5% | 100% | 99.9% | 97.2% | 97.1% | – | –
O=C1c2cccc3cc([N+](=O)[O-])cc(c23)C(=O)N1CCN1CCCC1 | 102% | 99.1% | 80.3% | 83% | 41.1% | 67.3% | – | –
CC(C)(C)C(=O)Nc1ccc(NC(=O)c2ccco2)nc1 | 102% | 101% | 100% | 100% | 98.7% | 98.5% | – | –
Cc1cccc(/C=N/Nc2ccc3ccccc3n2)c1 | 101% | 101% | 94.2% | 96.2% | 82.4% | 78.5% | – | –
C(=NNc1ccc2ccccc2n1)c1ccccn1 | 99% | 102% | 99% | 99.3% | 82.5% | 86% | – | –
CS(=O)(=O)Nc1cccc(NC(=O)C2Cc3c(-c4cccc(F)c4)ccnc3O2)c1 (stereo not drawn) | 77.9% [run 1, dose range 1, at 50 µM] | 85.4% | 17.8% | 29% | 75.5% | 73.2% | – | –
CC1=CC2C(C(O)CC3(C)C2CC(C)C32OCOC23COCO3)C2(C)C/C(=C\O)C(=O)C=C12 (stereo not drawn) | 102% | 101% | 100% | 100% | 94.3% | 98.1% | – | –
O=C(CCl)N1N=C(c2ccco2)CC1c1cccs1 (stereo not drawn) | 101% | 99.3% | – | – | 98.5% | 97.8% | – | –
CC1CCN(c2ccc(-c3cccc(NC(=O)C(F)(F)F)c3)nn2)CC1 | 93.8% | 94.5% | 99.2% | 99.5% | 97.5% | 97.7% | – | –
CS(=O)(=O)c1ccc2nc(NC(=O)CCS(=O)(=O)c3ccccc3)sc2c1 | 85% | 92.7% | – | – | – | – | 98.1% | 97.7%
NC(=O)c1nsc(C(=O)N(c2ccccc2F)C(C(=O)NCc2ccc(F)cc2)c2ccc(O)cc2)c1N (stereo not drawn) | 101% | 99.2% | – | – | – | – | 106% | 98.8%
O=C(CCl)Nc1cccc(-c2cnc3ccccc3n2)c1 | 101% | 98.6% | – | – | 99.3% | 99.2% | – | –
